hDAT+cocaine – changed hDAT dopamine uptake under cocaine IC80, either direction, primary screen, cocaine antagonist project, cell-based, LLC-PK1 hDAT, [14C]-dopamine uptake, MLSMR; LLC-PK1 hDAT cells, [14C]-dopamine uptake with cocaine IC80; actives deviate in either direction; B-score at 10 µM; hit rate 1.3% among 110,000;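 active = Z score or B-score, a plate-position-corrected score, falls beyond the plate's 99.7% confidence bounds, in either direction; inactive = both scores lie inside the 99.7% bounds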;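 also: scored against the spread of the other compound wells on the same plate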
Target sequence (Q01959 whole entry, looked up): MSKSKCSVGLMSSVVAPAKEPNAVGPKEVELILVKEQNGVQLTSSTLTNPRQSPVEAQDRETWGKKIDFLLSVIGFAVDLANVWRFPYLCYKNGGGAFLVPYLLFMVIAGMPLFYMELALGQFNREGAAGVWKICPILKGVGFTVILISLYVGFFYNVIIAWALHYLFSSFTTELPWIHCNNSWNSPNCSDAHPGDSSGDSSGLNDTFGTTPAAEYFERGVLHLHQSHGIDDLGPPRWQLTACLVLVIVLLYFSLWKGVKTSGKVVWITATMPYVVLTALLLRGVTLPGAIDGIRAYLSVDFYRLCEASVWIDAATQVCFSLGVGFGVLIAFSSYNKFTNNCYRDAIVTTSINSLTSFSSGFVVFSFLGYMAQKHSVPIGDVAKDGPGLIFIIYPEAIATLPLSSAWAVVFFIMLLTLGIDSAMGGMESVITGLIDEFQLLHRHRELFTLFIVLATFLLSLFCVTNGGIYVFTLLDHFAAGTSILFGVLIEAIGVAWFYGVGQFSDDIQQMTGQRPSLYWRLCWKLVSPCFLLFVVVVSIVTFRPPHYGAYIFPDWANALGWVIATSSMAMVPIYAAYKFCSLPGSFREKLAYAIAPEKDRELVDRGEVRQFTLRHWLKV
M1 antag – antagonists of rat M1 muscarinic receptor; Muscarinic acetylcholine receptor M1 (Rattus norvegicus), P08482; CHO-M1 cells, Fluo-4 calcium, ACh EC80 antagonist mode; stronger effect = lower value; B-score at 10 µM; hit rate 3.4% among 64,000;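 active = calcium fluorescence response, raw or row-and-column corrected B-score, differing from the plate sample mean either way at a set confidence level, mostly lower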
D1 mod – D1 CRE-luciferase signal change, two-sided – cell-based, HEK293 D1, dopamine EC30, D1 allosteric modulator project, primary screen. hit rate 5.9% among 58,000. dopamine EC30 potentiation; actives deviate in either direction. B-score at 10 µM;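 active = luminescence count or its row- and column-corrected plate score outside the 99.7% band of the plate's sample wells, on either side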
FXIIa mix inh – human factor XIIa inhibitors, primary screen, biochemical, pooled compound mixtures, fluorogenic substrate | purified FXIIa | hit rate 0.2% among 62,000 | Coagulation factor XII (Homo sapiens), P00748 | inhibition, % at 5 µM;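 also: 0% = enzyme without compound and 100% = no enzyme blank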
M1 ag – M1 muscarinic receptor agonists, primary screen, CHO-M1 cells, Fluo-4 calcium, agonist mode | hit rate 3% among 64,000 | Muscarinic acetylcholine receptor M1 | Fluo-4 calcium fluorescence; stronger effect = higher value | B-score at 10 µM | AID 626, 2007;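 active = fluorescence rise, raw or as B-score row- and column-corrected plate score, outside the 99.7% band of its plate's samples, either direction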
FXIa inh mix – FXIa protease inhibitors in compound pools, primary screen, biochemical, 10-compound mixtures; purified FXIa, fluorogenic substrate, pooled mixtures; inhibition, % at 5 µM; hit rate 0.19% among 62,000; AID 680, 2007;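 also: each value is inhibition by a whole ten-compound pool holding the compound; 0% = enzyme with no mixture and 100% = wells lacking enzyme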
M1 antag confirm – rat M1 muscarinic receptor antagonists, confirmation, CHO cells, Fluo-4 calcium, duplicate; AID 677, 2007; ACh EC80 antagonism; stronger effect = lower value; calcium response (max-min fluorescence) at 10 µM; hit rate 43% among 1,700; shares compounds with M1 antag;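 active = calcium response below the same-plate mean of wells given acetylcholine alone at its 80%-effect dose, minus 3 SD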;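 also: raw fluorescence intensity difference in arbitrary instrument units and not normalized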
mGluR4 antag – human mGluR4 response to M1 antagonist hits, M1 allosteric modulator project, cell-based, antagonist mode, secondary assay 1. shares compounds with M1 antag. CHO-mGluR4 calcium flux, Fluo-4 fluorescence, glutamate EC80; stronger effect = lower value. fluorescence response (max-min) at 10 µM. hit rate 0.9% among 1,700. AID 678, 2007;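 active = fluorescence response below the plate's average for near-maximal glutamate wells, less 3 SD of those wells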;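 also: raw unnormalized fluorescence span taken in the window right after glutamate addition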
* = called active by the depositor; / = no result given. Hits are enriched below; roughly 7.4% of the tested compounds scored in any of these assays. Rule as the data show it, unless noted: active = inhibition above about 20% (passing the limit was not always enough); inactive = the rest.

SMILES	hDAT+cocaine	M1 antag	D1 mod	FXIIa mix inh	M1 ag	FXIa inh mix	M1 antag confirm	mGluR4 antag
CN1CCN(CC(=O)n2c3c(c4ccccc42)CCCC3)CC1	0.086	-2.9*	-1.7	-1	2.4	-2	457*	285
C#CCOCCOCCOCCNc1nc(N2CCN(C(=O)[C@H]([C@@H](C)O)n3cc(CCCCN)nn3)CC2)nc(N2CCN(C(=O)[C@H](Cc3ccc(O)cc3)n3cc(CCO)nn3)CC2)n1	-0.64	/	/	/	/	/	/	/
COc1ccc2oc(C(=O)c3ccccc3)c(N)c2c1	-1.1	/	/	/	/	/	/	/
O=C(Oc1ccccc1-c1nnco1)c1ccccc1	1.1	/	/	/	/	/	/	/
CN(C)C(CNC(=O)C1CCCN(C(=O)c2ccc(Cl)cc2)C1)c1ccco1 (configuration not stated)	-0.46	-3.6*	0.092	14	-0.016	5	666	267
CCN(Cc1ccccc1)C(=O)CC1Oc2ccccc2NC1=O (configuration not stated)	-0.026	-0.87	/	4	-0.18	3	/	/
Cc1cc(C)n(C(=O)c2cc3ccccc3c(=O)o2)n1	0.24	-5.1*	0.86	6	0.18	5	662	250
CC(C)CCNC(=O)Cn1c(=O)oc2cc(S(=O)(=O)N3CCc4ccccc43)ccc21	0.19	-4.5*	-0.46	15	-0.89	0	478*	201
CC(=O)Nc1cccc(NS(=O)(=O)Cc2ccc(Cl)cc2)c1	0.36	0.093	-0.29	7	-0.0042	4	/	/
COc1ccc(-c2noc(CSc3nc4ccccc4c(=O)n3-c3ccccc3)n2)cc1OC	1.7	-3.9*	/	13	0.0052	10	671	235
CC(C)N(CCCNC(=O)C1CCN(S(=O)(=O)N2CCOCC2)CC1)Cc1ccccc1	/	-3.8*	-0.48	11	0.058	-4	421	208
CN(C(=O)COC(=O)c1nc(-c2ccccc2)n(-c2ccccc2)n1)C1CCS(=O)(=O)C1 (configuration not stated)	0.44	-4.8*	/	6	0.33	5	231*	211
CCN1CCN(Cc2c(OC)ccc3ccccc23)CC1	0.53	-3*	-3.6*	18	0.58	4	539	247
CCc1ccc(-c2nc(CN3CCCC(C(=O)O)C3)c(C)o2)cc1 (configuration not stated)	-1.3	-0.42	-0.054	8	-0.67	4	/	/
O=C(NCCN1CCN(c2ccccc2)CC1)c1cccn2c(=O)c3cc(Cl)ccc3nc12	-0.51	0.96	0.87	7	-0.08	2	/	/
CCN(CC)CCOC(=O)C1(c2ccccc2)CCOCC1	0.0069	-15*	0.78	6	-0.94	-21	102*	237
C=CCNC(=O)c1snnc1-c1ccccc1	-0.042	/	/	/	/	/	/	/
O=S(=O)(NCc1cccnc1)c1cccc2nsnc12	-0.031	-0.23	1.4	14	-0.8	14	/	/
CC(=O)Nc1ccc(S(=O)(=O)N2CCC(n3cnc4cc(F)ccc43)CC2)cc1	-0.33	-0.47	-2.2	-11	0.63	7	/	/
Cc1ccc(Nc2nc(CSc3nnnn3C)cs2)cc1	1.7	-4.8*	-1.1	2	-0.32	1	464	229
O=C(COC(=O)c1ccccc1Oc1ccccc1)NC1CCS(=O)(=O)C1 (configuration not stated)	-0.16	-1.5*	0.38	2	0.053	-6	617	236
C/C(=C\c1ccccc1)CN1CCN(c2ccccc2)CC1	-1.1	0.18	-0.68	4	0.0019	7	/	/
C=CCC(O)(CCN1CCCCC1)c1ccccc1 (configuration not stated)	-0.69	-8*	1.8	1	0.42	-3	97*	230
O=c1c2ccccc2nnn1CSc1nnc(-c2cccc(S(=O)(=O)N3CCCCC3)c2)o1	0.51	-4.2*	2.8	6	1.7	5	366*	238
CC1(c2nnc(Cc3ccccc3)o2)CC(c2cccc(Cl)c2)=NO1 (configuration not stated)	0.45	/	/	/	/	/	/	/
SMILES	hDAT+cocaine	M1 antag	D1 mod	FXIIa mix inh	M1 ag	FXIa inh mix	M1 antag confirm	mGluR4 antag
O=C1C2C3CCCC3=C3CCCC3C2C(=O)N1c1ccccc1 (configuration not stated)	0.8	-3.2*	0.58	3	-0.15	5	321*	195
O=C(CCCN1C(=O)c2ccccc2C1=O)NC1=NCCS1	1.4	0.87	0.17	3	-0.25	2	/	/
O=S(=O)(c1cccc(C(F)(F)F)c1)N1CCN(c2ccccc2)CC1	-0.041	/	/	/	/	/	/	/
COc1cccc(C(=O)Nc2cc(=O)n(C)c(=O)n2C)c1OC	-0.12	-3.8*	-0.28	-18	-0.46	18	651	238
CC(C)C(c1nnnn1C1CCCC1)N1CCCCC1 (configuration not stated)	-0.71	/	/	/	/	/	/	/
O=C1CC2(CCCCC2)Oc2ccc(F)cc21	-0.16	/	/	/	/	/	/	/
CC(C)(C)c1ccc(OCCn2ccccc2=O)cc1	1.2	1.3	/	3	0.82	7	/	/
CCOC(=O)/C=C1\SCC(=O)N1CC(=O)Nc1ccc2c(c1)CCC2	-0.71	-1.9*	0.039	2	0.39	9	652	183
O=C(c1cnn2ccccc12)N(Cc1ccco1)C1CCCC1	0.24	-4.6*	0.36	3	-0.077	3	396*	243
Cc1cc(C)n(-c2c(F)c(F)c(CN3CCCCC3)c(F)c2F)n1	-0.43	-2.5*	/	/	0.028	/	640	187
CC1=NC(=O)C(N=Nc2cccc(O)c2)N1c1ccccc1 (configuration not stated)	-0.16	/	/	/	/	/	/	/
CCCc1nc2ccccc2c(C(=O)OCC(=O)NCc2ccco2)c1CC	0.99	/	/	/	/	/	/	/
CCOc1ccc(/C=C2\C(=O)c3ccccc3OC2c2ccccc2)cc1 (configuration not stated)	-0.39	/	/	/	/	/	/	/
CCCCC(=O)Nc1ccc(N2CCCC2)cc1	0.41	/	/	/	/	/	/	/
CC(OC(=O)C1CCN(S(=O)(=O)c2ccccc2)CC1)C(=O)Nc1ncc(Cl)cc1Cl (configuration not stated)	0.55	-1.3*	-0.51	-1	-1.7	11	668	250
O=C(CCN1CCc2ccccc2C1)Nc1cccc(F)c1	-0.87	-1*	-1.1	10	0.67	-8	601	250
Cc1cccc(-n2ncc3c(NCCCN4CCCC4=O)ncnc32)c1	-0.5	/	/	/	/	/	/	/
